# TGFb SMAD3 inh: inhibitors of TGF-b signaling | HepG2 CAGA-GFP TGF-b/SMAD3 reporter, GFP fluorescence, 18 h; TGF-beta stimulated, 500 pg/mL final | Potency, µM (doses to about 46.1 µM), for inactives: at the top dose activity, negative = inhibition, hits mostly inhibitors | 1.2% of 410,000 active; further: on the % scale 0 is the no-effect control and ±100 the full control effect; nearly all actives have a fitted effect of over 65% in size
#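 TGF-beta reporter screen: HEPG2 CAGA-GFP, 1% FBS, 500 pg/mL TGF-beta final, 18 h; per-cell GFP summed per well; curves fitted and categorized by class.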
# HepG2 viability: counter-screen for TGF-b inhibitors: cytotoxicity in HepG2 cells | HepG2 CAGA-GFP viability, ATP luminescence, 18 h | 0.76% of 410,000 active | AID 588856 | Potency, µM (highest dose often 46.1 µM), inactives show top-dose activity change, negative = cytotoxicity, usual class: cytotoxic
#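 CellTiter-Glo luminescence gave cytotoxicity after 18 hours at 37 degrees C. The cells were HepG2 CAGA-GFP in 1% FBS DMEM, stimulated with 500 pg/mL TGF-beta after compound addition. %Activity was normalised to no-cell wells (complete cell-killing) and DMSO (no toxicity), and curves were fitted and classified.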
# Anesthetic bind: candidate novel general anesthetic via apoferritin binding | P02791 | apoferritin/1-aminoanthracene competitive binding, fluorescence | Potency, µM (top dose mostly 77.5 µM), inactives show top-dose activity change, negative = displacement, hits mostly inhibitors | 0.074% of 350,000 active | AID 485281; further: on the % scale 0 is the no-effect control and ±100 the full control effect; nearly all actives have a fitted effect of over 20% in size
# Target sequence (P02791 2-175 limits assumed): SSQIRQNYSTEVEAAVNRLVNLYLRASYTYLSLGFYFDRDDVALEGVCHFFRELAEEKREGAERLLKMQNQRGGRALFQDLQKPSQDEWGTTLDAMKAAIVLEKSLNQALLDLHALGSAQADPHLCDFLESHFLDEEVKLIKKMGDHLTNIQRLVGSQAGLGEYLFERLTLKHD
#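 Concentration-response curves derived by four-parameter Hill fitting of normalized fluorescence, where compounds displaced 1-AMA from 10 uM horse apoferritin following a brief 10 min room-temperature incubation; propofol titration acted as positive control.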
# S2 tox: cell viability loss in ATXN counter-screen; 0.49% of 400,000 active; Potency, µM (top dose mostly 56.7 µM), most hits filed as cytotoxic; S2 cells (HEK-293 line with an ATXN2-luciferase reporter) viability, CellTiter-Fluor protease fluorescence, 24 h; further: nearly all actives have a fitted effect of over 40% in size
# ATXN2 expr inh: inhibitors of ATXN2 expression; HEK-293 ATXN2-luciferase reporter, luminescence, 24 h; Potency, µM (series often up to 57 µM), for the others: at the highest dose activity change, negative = inhibition, actives largely listed as inhibitors; 0.72% of 360,000 active; AID 1745845; further: on the % scale 0 is the no-effect control and ±100 the full control effect; nearly all actives have a fitted effect of over 55% in size
#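 ATXN2-luciferase reporter cells (luciferase flanked by upstream and downstream ATXN2 gene portions) were treated 24 h at 37 °C with compounds at up to 57 uM. SteadyGlo luminescence gave expression; GF-AFC fluorescence gave viability.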
# * hit, by the source's call; i = inactive; ? = inconclusive; nt = no result shown; ! = not confirmed by another sample; [ ] = dose if it differs, or a comment. The list is not random: actives were taken first. Their share in the collection is about 2.4%. The call rests on the fitted dose curve; in most records, active means well fitted curve in the direction sought with a large enough effect; inconclusive means small, poorly fitted or top-dose-only effect, or another doubt; inactive means no such curve, though single readings can be large; an effect the other way counts as inactive or inconclusive. Potency means the concentration at half of the fitted maximal effect.
SMILES,TGFb SMAD3 inh,HepG2 viability,Anesthetic bind,S2 tox,ATXN2 expr inh
Cc1cc(C)cc(CC2CC(=O)N(c3nc(C)cc(C)n3)C2=O)c1 (stereo not drawn),1%,0%,5.6µM*,i,-3%
O=C(CCC(=O)OCC(=O)c1ccccc1)NC1CCCCC1,?,5.6µM*,-21%,i,1%
CC(=O)OC[C@@H]1O[C@@H](O/N=C2/C[C@@H](O)[C@@H](O)[C@@H]3[C@@H]4C(=O)N(C(C)(C)C)C(=O)[C@H]4CC[C@@H]23)[C@H](OC(C)=O)[C@H](OC(C)=O)[C@@H]1OC(C)=O,nt,nt,4%[15.3 µM],nt,nt
O=CC(=O)c1ccc(F)cc1,-1%,-1%,nt,nt,nt
COc1ccc(C2C=C3CN(C(=O)OC(C)(C)C)S(=O)(=O)C3CC2OC(=O)c2cccc(C)c2)cc1 (stereo not drawn),-1%,15%,2%,nt,nt
CC(C)(C)C(=O)Nc1ccc(C(=O)CN2C(=O)NC3(CCOc4ccccc43)C2=O)cc1 (stereo not drawn),1%,-10%,nt,i,nt
O=C1C(=O)c2ccccc2C(O)=C1CCCCl,2.5µM*,2µM*,-10%,nt,25µM*
CCOC(=O)c1ccc(NC(=S)N2CCN(C(=O)C3CCCO3)CC2)cc1 (stereo not drawn),2%,3%,-5%,i,-3%
CCOc1ccccc1N1CCN(C2=C(NS(=O)(=O)c3cccs3)C(=O)c3ccccc3C2=O)CC1,18µM*,-32%,?,i,-20%
Cc1cnc(NC(=O)CCCc2nc3ccccc3s2)s1,?,-4%,-23%,?,2.5µM*
Cc1nc(NC2=NCN(CCCN3CCOCC3)CN2)nc2c(C)cccc12,16µM*,-25%,-9%,?,?
CCOC(=O)C1=C(N)c2ccccc2CC1C1CCCC1 (stereo not drawn),13µM*,-116%,12%,i,nt
Cc1cc(NCCCn2ccnc2)n2nc(C)c(-c3ccc(Cl)cc3)c2n1,-4%,-61%,-14%,16µM*,?
CN=c1sc(C(=O)Nc2ccccc2)c(C)n1C,-6%,-1%,0%,i,-7%
CCN1C(=O)/C(=C/c2nc3ccccc3c(=O)n2-c2ccccc2)c2ccccc21,6%,16µM*,-7%,?,?
O=C1C=C(N(CCO)Cc2ccccc2)c2ccccc2C1=O,8.9µM*,10µM*,-15%,nt,27µM*
COc1ccc(C2c3ccc4ccccc4c3Oc3ncn(CCN4CCOCC4)c(=N)c32)cc1 (stereo not drawn),-4%,-103%,129%,nt,?
COC1=CC(=O)c2nc(Cl)ccc2C1=O,0.89µM*,1.3µM*,nt,?,3.2µM*
COCCCNC(=O)c1ccc2c(c1)N(Cc1ccccc1)C(=O)c1ccccc1S2,-20%,-34%,-3%,nt,nt
CCc1ccc(-c2cc(C(F)(F)F)n3nc(C(=O)Nc4cnn(Cc5ccc(C)cc5)c4)cc3n2)s1,2%,-22%,6%,?,11µM*
CC1CCN(C(=O)c2[nH]cnc2C(=O)NCC(=O)OC(C)(C)C)CC1,-4%,-23%,-13%,i,8%
O=C(Oc1cccc2cccnc12)c1cccc([N+](=O)[O-])c1,-16%,-12%,-11%,i,5%
COc1cc(=O)n2c(c1C(=O)N(C)Cc1cscn1)CCN(Cc1c(C)[nH]c3ccccc13)CC2,nt,nt,nt,i,nt
COc1ccc(-c2cccc(NS(=O)(=O)c3cc(C)c(Cl)cc3C)c2)nn1,?,11µM*,59%,i,-22%
CCCCC[C@H]1CN(Cc2ccccc2)C(=O)[C@@H]1CC(=O)NCc1ccccc1,18µM*,14µM*!,-3%,?,?
SMILES,TGFb SMAD3 inh,HepG2 viability,Anesthetic bind,S2 tox,ATXN2 expr inh
CCOc1ccccc1N(C)C(=O)c1cc2c(=O)n(CC)c3ccccc3c2s1,?,11µM*,-13%,nt,nt
C(=Nc1ccc2ccccc2n1)c1ccccn1,4%,5%,nt,nt,nt
O=C(Nc1ccccc1F)c1ccc2c(Cl)c3c(nc2c1)CCC3,?,10µM*,9%,i,-68%
CCCCNC(=O)c1nc(C2CCN(S(=O)(=O)c3ccccc3C(F)(F)F)CC2)oc1-c1cccc(C(F)(F)F)c1,-4%,3%,nt,i,5%
COCCC(=O)N1CCC(Oc2ccc(C(=O)N3CCC(N(C)C)C3)cc2)CC1 (stereo not drawn),-5%,-16%,7%,i,7%
CN1CCN(CCCNC(=O)c2ccc(/C=C3\Sc4ccccc4N(Cc4ccc(F)cc4)C3=O)cc2)CC1,?,-132%,-21%,?,nt
Cc1c2ccncc2cc2c1[nH]c1ccccc12,?,-32%,nt,?,?
O=C(Nc1ccc(N2CCN(C(=O)c3ccco3)CC2)c(Cl)c1)c1cc2ccccc2o1,1%,-13%,-5%,nt,20µM*
CCn1c(=O)c2cc(C(=O)N(C)CC(OC)OC)sc2c2ccccc21,4%,-39%,7%,i,nt
Cn1c(CCC(=O)Nc2cc(S(C)(=O)=O)ccc2Cl)nc2cc(S(=O)(=O)N3CCOCC3)ccc21,-18%,2%,nt,?,12%
COc1cc(C(=O)Nc2ccccc2OCc2cc(=O)n3cc(C)sc3n2)cc(OC)c1OC,4%,8%,34%,i,1%
CCCCCCCC[n+]1cccc2c3ccccc3ccc21,1.4µM*,-10%,56%,?,nt
O=C(CCl)N(c1ccccc1)C1CCS(=O)(=O)C1 (stereo not drawn),?,13µM*,-5%,nt,?
NC(Cc1ccccc1)c1csc(NC(=O)Nc2ccccc2Oc2ccccc2)n1 (stereo not drawn),?,-104%,nt,?,?
O=[N+]([O-])c1ccc(NC(c2ccccc2)c2ccc3cccnc3c2O)cc1 (stereo not drawn),-7%,-1%,nt,i,2.8µM*
OC[C@H]1O[C@@H](O[C@H]2[C@@H](O)[C@@](O)(CO)O[C@@H]2CO)[C@H](O)[C@@H](O)[C@@H]1O,nt,nt,nt,nt,1%
Cn1c2ccccc2c2c(C(=O)N3CCN(c4ccc(F)cc4)CC3)cn(C3CCCCC3)c(=O)c21,?,-7%,115%,nt,nt
COc1ccc(S(=O)(=O)Nc2ccc3c(c2)C(=O)N([C@H](C)CO)C[C@H](C)[C@H](CN(C)Cc2ccc(C(=O)O)cc2)O3)cc1,1%,0%,nt,i,-1%
CC(=O)Nc1cc(-c2cccc(F)c2)cn2c(-c3ccc(F)c(Cl)c3)cnc12,18µM*,-46%,nt,?,-30%
CC(C)(C)OC(=O)COc1cc(O)c2c(=O)cc(-c3ccccc3)oc2c1,-22%,-23%,4%,i,-19%
COc1ccc2c(c1)c(CC(=O)OC/C=C(\C)CC/C=C(\C)CCC=C(C)C)c(C)n2C(=O)c1ccc(Cl)cc1,nt,nt,nt,i,?
